Measurements reported in PubChem BioAssay AID1159580 (chemical genetic matrix, 2015).
About 2,000 (36%) of roughly 5,500 compounds were called active. About 18% were inconclusive and are not listed. Cut-off read from the data, not from the text of the source: active = normalized growth mostly below about 0.91 (no sharp cut-off); inconclusive = no clear call, values can overlap the other calls; inactive = mostly above about 0.92. The list shows a part of the results.

Experiment: chemical genetic growth profiling, strain panel (AID 1159580);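 note: tested at 20 µM; growth read once vehicle control cultures reached saturation at 30 °C; 1 = growth at the plate median or of vehicle wells; lower values mean less growth of the strain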
Details: growth OD

Measured: normalized growth

NC(=O)c1ncn([C@@H]2O[C@H](CO)[C@@H](O)[C@H]2O)n1
inactive: S. cerevisiae deletion strains, locus YJR075W, strain HOC1, stronger effect = lower value 0.989 | S. cerevisiae deletion strains, locus YKL009W, strain mrt4, stronger effect = lower value 0.992 | S. cerevisiae deletion strains, locus YKL068W, stronger effect = lower value 0.981 | S. cerevisiae deletion strains, locus YKL085W, strain MDH1 (second series), stronger effect = lower value 1 | S. cerevisiae deletion strains, locus YKL085W, strain MDH1, stronger effect = lower value 1 | S. cerevisiae deletion strains, locus YKL160W, strain elf1, stronger effect = lower value 0.984 | S. cerevisiae deletion strains, locus YKL190W, strain CNB1, stronger effect = lower value 0.988 | S. cerevisiae deletion strains, locus YKR001C, strain vps1, stronger effect = lower value 0.984 | S. cerevisiae deletion strains, locus YKR026C, strain gcn3, stronger effect = lower value 0.984 | S. cerevisiae deletion strains, locus YKR091W, strain srl3, stronger effect = lower value 0.982 | S. cerevisiae deletion strains, locus YLL001W, strain dnm1, stronger effect = lower value 0.984 | S. cerevisiae deletion strains, locus YLL026W, stronger effect = lower value 0.984 | S. cerevisiae deletion strains, locus YLL041C, strain sdh2, stronger effect = lower value 0.983 | S. cerevisiae deletion strains, locus YLR027C, strain aat2, stronger effect = lower value 0.983 | S. cerevisiae deletion strains, locus YLR039C, strain RIC1, stronger effect = lower value 1.01 | S. cerevisiae deletion strains, locus YLR058C, strain SHM2, stronger effect = lower value 0.999 | S. cerevisiae deletion strains, locus YLR102C, strain apc9, stronger effect = lower value 0.998 | S. cerevisiae deletion strains, locus YLR113W, strain HOG1, stronger effect = lower value 0.977 | S. cerevisiae deletion strains, locus YLR221C, strain rsa3, stronger effect = lower value 0.982 | S. cerevisiae deletion strains, locus YLR258W, strain gsy2, stronger effect = lower value 0.98 | S. cerevisiae deletion strains, locus YLR262C, strain YPT6 (second series), stronger effect = lower value 0.987 | S. cerevisiae deletion strains, locus YLR262C, strain YPT6, stronger effect = lower value 0.977 | S. cerevisiae deletion strains, locus YLR268W, strain sec22, stronger effect = lower value 0.987 | S. cerevisiae deletion strains, locus YLR320W, strain mms22, stronger effect = lower value 0.993 | S. cerevisiae deletion strains, locus YLR330W, strain CHS5, stronger effect = lower value 0.989 | S. cerevisiae deletion strains, locus YLR342W, strain FKS1 (second series), stronger effect = lower value 0.991 | S. cerevisiae deletion strains, locus YLR342W, strain FKS1, stronger effect = lower value 0.985 | S. cerevisiae deletion strains, locus YLR357W, strain rsc2, stronger effect = lower value 0.995 | S. cerevisiae deletion strains, locus YLR370C, strain arc18, stronger effect = lower value 0.984 | S. cerevisiae deletion strains, locus YLR371W, strain rom2, stronger effect = lower value 0.985 | S. cerevisiae deletion strains, locus YLR384C, strain iki3, stronger effect = lower value 0.979 | S. cerevisiae deletion strains, locus YLR418C, strain cdc73, stronger effect = lower value 1.03 | S. cerevisiae deletion strains, locus YML016C, strain PPZ1, stronger effect = lower value 1 | S. cerevisiae deletion strains, locus YML032C, strain rad52, stronger effect = lower value 0.988 | S. cerevisiae deletion strains, locus YML120C, strain ndi1, stronger effect = lower value 0.99 | S. cerevisiae deletion strains, locus YML124C, strain tub3, stronger effect = lower value 0.985 | S. cerevisiae deletion strains, locus YMR058W, strain fet3, stronger effect = lower value 0.998 | S. cerevisiae deletion strains, locus YMR078C, strain ctf18, stronger effect = lower value 0.979 | S. cerevisiae deletion strains, locus YMR125W, strain sto1, stronger effect = lower value 0.991 | S. cerevisiae deletion strains, locus YMR129W, stronger effect = lower value 0.997 | S. cerevisiae deletion strains, locus YMR205C, strain PFK2, stronger effect = lower value 0.996 | S. cerevisiae deletion strains, locus YMR223W, strain ubp8, stronger effect = lower value 0.989 | S. cerevisiae deletion strains, locus YMR231W, strain pep5, stronger effect = lower value 0.974 | S. cerevisiae deletion strains, locus YMR263W, strain SAP30, stronger effect = lower value 0.986 | S. cerevisiae deletion strains, locus YMR307W, strain GAS1, stronger effect = lower value 1 | S. cerevisiae deletion strains, locus YNL067W, strain RPL9B, stronger effect = lower value 1 | S. cerevisiae deletion strains, locus YNL071W, strain lat1, stronger effect = lower value 0.988 | S. cerevisiae deletion strains, locus YNL128W, strain TEP1, stronger effect = lower value 1 | S. cerevisiae deletion strains, locus YNL153C, strain GIM3, stronger effect = lower value 1 | S. cerevisiae deletion strains, locus YNL183C, strain NPR1, stronger effect = lower value 0.933 | S. cerevisiae deletion strains, locus YNL209W, strain ssb2, stronger effect = lower value 1 | S. cerevisiae deletion strains, locus YNL233W, strain BNI4, stronger effect = lower value 1.01 | S. cerevisiae deletion strains, locus YNL248C, strain rpa49, stronger effect = lower value 0.986 | S. cerevisiae deletion strains, locus YNL250W, strain rad50, stronger effect = lower value 0.989 | S. cerevisiae deletion strains, locus YNL271C, strain bni1, stronger effect = lower value 0.994 | S. cerevisiae deletion strains, locus YNL298W, strain CLA4, stronger effect = lower value 0.97 | S. cerevisiae deletion strains, locus YNL307C, strain MCK1, stronger effect = lower value 1 | S. cerevisiae deletion strains, locus YNL322C, strain KRE1 (second series), stronger effect = lower value 0.979 | S. cerevisiae deletion strains, locus YNL322C, strain KRE1, stronger effect = lower value 1 | S. cerevisiae deletion strains, locus YNR049C, strain mso1, stronger effect = lower value 0.986 | S. cerevisiae deletion strains, locus YNR052C, strain pop2, stronger effect = lower value 0.977 | S. cerevisiae deletion strains, locus YOL006C, strain TOP1, stronger effect = lower value 1.05 | S. cerevisiae deletion strains, locus YOL012C, strain htz1 1.07 | S. cerevisiae deletion strains, locus YOL147C, strain pex11, stronger effect = lower value 0.981 | S. cerevisiae deletion strains, locus YOR001W, strain rrp6, stronger effect = lower value 0.982 | S. cerevisiae deletion strains, locus YOR061W, strain CKA2, stronger effect = lower value 0.998 | S. cerevisiae deletion strains, locus YOR069W, strain VPS5, stronger effect = lower value 1 | S. cerevisiae deletion strains, locus YOR070C, strain gyp1, stronger effect = lower value 0.98 | S. cerevisiae deletion strains, locus YOR080W, strain dia2, stronger effect = lower value 0.979 | S. cerevisiae deletion strains, locus YOR083W, strain WHI5, stronger effect = lower value 0.986 | S. cerevisiae deletion strains, locus YOR106W, strain vam3, stronger effect = lower value 0.989 | S. cerevisiae deletion strains, locus YOR136W, strain idh2, stronger effect = lower value 0.984 | S. cerevisiae deletion strains, locus YOR144C, strain elg1, stronger effect = lower value 0.985 | S. cerevisiae deletion strains, locus YOR184W, strain ser1, stronger effect = lower value 0.992 | S. cerevisiae deletion strains, locus YOR231W, strain MKK1, stronger effect = lower value 0.975 | S. cerevisiae deletion strains, locus YOR265W, strain rbl2, stronger effect = lower value 0.972 | S. cerevisiae deletion strains, locus YOR270C, strain vph1, stronger effect = lower value 1.02 | S. cerevisiae deletion strains, locus YOR290C, strain snf2, stronger effect = lower value 0.976 | S. cerevisiae deletion strains, locus YOR316C, strain cot1, stronger effect = lower value 0.99 | S. cerevisiae deletion strains, locus YPL051W, strain arl3, stronger effect = lower value 0.98 | S. cerevisiae deletion strains, locus YPL055C, strain LGE1, stronger effect = lower value 0.951 | S. cerevisiae deletion strains, locus YPL078C, strain atp4, stronger effect = lower value 0.992 | S. cerevisiae deletion strains, locus YPL106C, strain sse1, stronger effect = lower value 0.939 | S. cerevisiae deletion strains, locus YPL240C, strain hsp82, stronger effect = lower value 0.992 | S. cerevisiae deletion strains, locus YPL241C, strain CIN2, stronger effect = lower value 0.985 | S. cerevisiae deletion strains, locus YPL256C, strain CLN2, stronger effect = lower value 0.981 | S. cerevisiae deletion strains, locus YPR119W, strain clb2, stronger effect = lower value 0.985 | S. cerevisiae deletion strains, locus YPR141C, strain kar3, stronger effect = lower value 0.989 | S. cerevisiae deletion strains, locus YPR163C, strain tif3, stronger effect = lower value 0.978 | S. cerevisiae deletion strains, locus YPR167C, strain met16, stronger effect = lower value 0.995 | S. cerevisiae deletion strains, strain wtn01, stronger effect = lower value 0.983 | S. cerevisiae strains, strain wild type, stronger effect = lower value 0.996
